PubChem BioAssay
Unmarked numbers belong to inactive results. Calls of active or inactive are those of the source.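 The calls were made as follows, unless noted: active = mean inhibition over 43.08%, the solvent-only control mean plus 3 SD; inactive = the rest.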

Key:
[1] = target: Nuclear receptor coactivator 3 (Homo sapiens) (UniProt Q9Y6Q9); assay: SRC3 coactivator transcriptional activity inhibitors, confirmation, cell-based, luminescence, quadruplicate (AID 588792); settings: HEK293 GAL4-SRC3 luciferase reporter, at 3.6 µM, hits give high values;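 also: 0% = DMSO treated cells and 100% = gossypol at 36 µM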
Nuclear receptor coactivator 3 (Homo sapiens), sequence (Q9Y6Q9 whole entry, looked up, the tested form may be a part): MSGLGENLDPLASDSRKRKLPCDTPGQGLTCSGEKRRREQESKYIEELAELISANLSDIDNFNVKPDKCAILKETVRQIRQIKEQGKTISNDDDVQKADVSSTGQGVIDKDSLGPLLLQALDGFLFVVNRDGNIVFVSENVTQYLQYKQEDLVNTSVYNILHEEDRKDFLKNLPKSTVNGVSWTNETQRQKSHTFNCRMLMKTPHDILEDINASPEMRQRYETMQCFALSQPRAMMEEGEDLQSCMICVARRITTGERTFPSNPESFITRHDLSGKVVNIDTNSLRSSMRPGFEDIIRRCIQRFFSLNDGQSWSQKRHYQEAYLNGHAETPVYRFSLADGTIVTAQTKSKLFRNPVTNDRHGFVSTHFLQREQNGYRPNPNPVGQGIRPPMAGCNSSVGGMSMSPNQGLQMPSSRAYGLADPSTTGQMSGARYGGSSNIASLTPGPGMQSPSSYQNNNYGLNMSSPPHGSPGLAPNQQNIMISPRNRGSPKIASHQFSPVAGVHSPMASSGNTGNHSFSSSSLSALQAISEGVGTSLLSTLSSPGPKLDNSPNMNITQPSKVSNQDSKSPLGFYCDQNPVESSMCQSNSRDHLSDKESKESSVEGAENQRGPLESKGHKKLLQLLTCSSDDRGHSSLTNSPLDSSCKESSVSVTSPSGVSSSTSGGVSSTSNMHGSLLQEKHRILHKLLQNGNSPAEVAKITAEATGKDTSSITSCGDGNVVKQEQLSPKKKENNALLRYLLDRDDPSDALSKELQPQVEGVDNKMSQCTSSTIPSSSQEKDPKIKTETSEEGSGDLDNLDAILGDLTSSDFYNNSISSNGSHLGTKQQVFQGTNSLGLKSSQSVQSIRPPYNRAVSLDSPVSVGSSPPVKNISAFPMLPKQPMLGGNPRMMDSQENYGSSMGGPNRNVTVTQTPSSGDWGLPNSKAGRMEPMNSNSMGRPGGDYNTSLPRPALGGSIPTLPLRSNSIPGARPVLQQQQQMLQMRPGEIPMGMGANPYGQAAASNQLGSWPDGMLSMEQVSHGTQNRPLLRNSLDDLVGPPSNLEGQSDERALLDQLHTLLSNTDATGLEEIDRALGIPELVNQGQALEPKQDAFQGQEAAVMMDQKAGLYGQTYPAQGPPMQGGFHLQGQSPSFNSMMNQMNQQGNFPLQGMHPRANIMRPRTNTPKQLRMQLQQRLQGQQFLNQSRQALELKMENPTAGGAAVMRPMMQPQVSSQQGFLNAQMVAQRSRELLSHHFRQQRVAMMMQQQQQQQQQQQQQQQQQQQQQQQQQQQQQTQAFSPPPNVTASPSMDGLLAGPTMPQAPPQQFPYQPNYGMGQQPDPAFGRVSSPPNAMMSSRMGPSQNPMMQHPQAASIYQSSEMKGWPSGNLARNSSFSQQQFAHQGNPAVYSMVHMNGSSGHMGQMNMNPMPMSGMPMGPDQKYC

[2] = test system: transactivating tegument protein VP16 (Human herpesvirus 1), Gal4-VP16 luciferase reporter; assay: VP16 transactivation inhibitors, counter-screen for SRC3 inhibitor project, cell-based, luminescence, high throughput (AID 588794; in the data active = inhibition above about 30%); settings: mammalian cells, VP16-driven luciferase reporter luminescence; at 3.6 µM; hits give high values

SMILES | inhibition [1] | inhibition [2]
O=C(CCl)NC1CCCc2ccccc21 (centres undefined) | 1.81% | -5.4%
Cc1cccc(OCC(=O)NCC(=O)N/N=C/c2ccc(O)cc2O)c1 | 15.4% | 14%
Cc1cc(C)n(CCC(=O)N/N=C/c2ccccc2O)n1 | 18% | 4.14%
COc1cc(NC(=O)C2CCN(S(=O)(=O)c3ccc(N4CCCC4=O)cc3)CC2)cc(OC)c1 | 7.83% | 5.99%
CCCCCn1c(=O)[nH]c2cc(C(=O)N3CCN(c4ccc(C(C)=O)cc4)CC3)ccc2c1=O | 0.25% | 21.7%
CCCOc1cccc(C(=O)Nc2cc(NC(=O)c3ccco3)ccc2OC)c1 | 10.8% | 2.92%
CCOC(=O)c1c(NC(=S)N2CCN(C)CC2)sc2c1CCN(C(=O)OCC)C2 | 35.5% | 40.1% (active)
CCCCN(CCCC)C(=O)CSc1nnc(-c2cc(OC)c(OC)c(OC)c2)o1 | -1.92% | 4.79%
CCOc1ccc(OCC)c(NC(=O)CN(C)S(=O)(=O)c2cccc3nsnc23)c1 | 1.36% | 0.62%
CC(=O)c1c(C(C)=O)c(C)n(-c2ccc3ncccc3c2)c1C | 15.4% | 6.55%
O=C(NCCc1ccccn1)C(F)(F)C(F)(F)C(F)(F)C(F)(F)C(F)(F)C(F)(F)C(F)(F)C(F)F | 9.78% | -4.16%
O=C(O)c1cc(NS(=O)(=O)c2ccc(N3CCOCC3)c([N+](=O)[O-])c2)cc(C(=O)O)c1 | 1.8% | -5.01%
Cc1ccccc1-n1nnnc1Sc1nnnn1-c1ccccc1 | 7% | 7.79%
Cc1ccc(C(=O)N/N=C/c2ccc(-c3cccc(C(F)(F)F)c3)o2)cn1 | 6.91% | 4.45%
O=C(CCN1CCOCC1)N/N=C/c1cc(Br)cc(Br)c1O | 13.6% | 7.46%
O=C(/C=C/c1ccc([N+](=O)[O-])cc1)c1ccccc(=O)c1O | 33% | 37.5% (active)

SMILES | inhibition [1] | inhibition [2]
COc1cccc(C(=O)CC(=O)C(=O)Nc2cccc([N+](=O)[O-])c2C)c1 | -3.08% | -1.84%
O=C(Nc1ccccc1Cc1ccccc1)c1ccccc1NS(=O)(=O)c1ccc(Cl)s1 | 4.01% | 24.9%
O=C(N/N=C/c1cc(Cl)ccc1O)c1ccncc1 | 16.7% | 35.7% (active)
Cc1ccc(-n2c(-c3ccccc3)c[n+]3c2CCC3)cc1 | 14.4% | 30.6% (active)
Cn1nc(C(F)(F)F)c(-c2ccc(Br)cc2)c1NC(=O)c1ccco1 | 7.4% | -1.15%
CC(C)NC(=O)N(C)C[C@H]1Oc2ccc(NS(=O)(=O)c3ccc(Cl)cc3)cc2CC(=O)N([C@@H](C)CO)C[C@@H]1C | 5.62% | -1.86%
O=C(N/N=C/c1c(O)ccc2ccccc12)c1ccc(Br)o1 | 57.3% (active) | 43.2% (active)
CC(C)COc1ccc(C(=O)Nc2sc3c(c2C(=O)O)CC(C)(C)OC3)cc1 | 45.4% (active) | 68.5% (active)
CCOC(=O)N1CCC(NC(=O)C2CCCN(Cc3nc(-c4ccc(CC)cc4)oc3C)C2)CC1 (centres undefined) | 18.7% | 33.9% (active)
CC(C)[C@@H]1CC[C@@H](C)C[C@H]1OC(=O)C[n+]1cc(-c2ccc(Cl)cc2)n2c1CCCCC2 | 10.3% | 20.6%
Cc1cccc(Nc2ncnc(N)c2[N+](=O)[O-])n1 | 24.9% | 4.32%
O=C(Nc1ccc2c(c1)CCC2)C1CCN(c2c3c(nc4ncnn24)CCC3)CC1 | 13.5% | 13.2%
CC/C(C)=N/Nc1cccc([N+](=O)[O-])c1 | 2.68% | 18%
CCN(CC)c1ccc(/C=N/NC(=O)c2ccc3nc[nH]c3c2)c(O)c1 | 51.3% (active) | 50.6% (active)
Cc1ccc(C(=O)N(Cc2cccs2)C2CCS(=O)(=O)C2)cc1 (centres undefined) | -5.57% | 0.26%
CCCNc1nc(OC(C(F)(F)F)C(F)(F)F)nc(OC(C(F)(F)F)C(F)(F)F)n1 | 7.26% | -8.01%
